Compound activity: PubChem BioAssay, National Center for Advancing Translational Sciences (NCATS)
gsp antagonist: qHTS for Antagonists of gsp, the Etiologic Mutation Responsible for Fibrous Dysplasia/McCune-Albright Syndrome: qHTS; Potency, µM (series often up to 76.9 µM), for the others: top-dose activity change, negative = inhibition, hits mostly inhibitors; gsp-mutant cells, cAMP HTRF, 30 min; 0.4% of 340,000 active; AID 624288, 2012; calls by dose curve; cell line not stated here;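 also: intracellular cAMP measured with PDE inhibitor Ro 20-1724 present during compound exposure; potency is read from the fitted curve at half-maximal effect; % is scaled to controls: 0 for no effect and ±100 for the full control effect; nearly all actives have a fitted effect of over 65% in size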
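HTRF cAMP read-out (cAMP-d2 plus anti-cAMP antibody-K in lysis buffer, 30 min RT). Before lysis, cells are exposed to compounds with […] for 30 min at 37C in DPBS containing Ca/Mg, BSA and Tween 20.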
RXFP1 ag: qHTS Assay for Agonists of the Relaxin Receptor RXFP1. Relaxin receptor 1 (Homo sapiens), Q9HBX9. HEK293T-RXFP1 cAMP TR-FRET, 30 min; response scale: percent of porcine relaxin response, buffer zero. Potency, µM (doses to about 57.5 µM), without a hit: top-dose activation, hits mostly activators. 0.3% of 370,000 active. AID 2676, 2010; also: potency is read from the fitted curve at half-maximal effect; % is scaled to controls: 0 for no effect and ±100 for the full control effect; nearly all actives have a fitted effect of over 60% in size
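HEK293 cells stably expressing RXFP1, treated 30 min at 37C with compounds plus PDE4 inhibitor Ro 20174; cAMP measured by HTRF TR-FRET. Normalized to buffer and 29 nM porcine relaxin; EC50 by Hill fit.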
Tb PFK block: qHTS Assay to Find Inhibitors of T. brucei phosphofructokinase | ATP-dependent 6-phosphofructokinase (Trypanosoma brucei brucei), O15648 | T. brucei PFK, ADP-Glo luminescence | Potency, µM (titrated, usually from 57.5 µM), without a hit: at the top dose activity, negative = inhibition, hits mostly inhibitors | 0.17% of 330,000 active | AID 485367, 2010;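 also: potency is read from the fitted curve at half-maximal effect; 0% = uninhibited 1x PFK enzyme wells and -100% = no-enzyme wells; nearly all actives have a fitted effect of over 60% in size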
Target sequence (O15648 whole entry, looked up): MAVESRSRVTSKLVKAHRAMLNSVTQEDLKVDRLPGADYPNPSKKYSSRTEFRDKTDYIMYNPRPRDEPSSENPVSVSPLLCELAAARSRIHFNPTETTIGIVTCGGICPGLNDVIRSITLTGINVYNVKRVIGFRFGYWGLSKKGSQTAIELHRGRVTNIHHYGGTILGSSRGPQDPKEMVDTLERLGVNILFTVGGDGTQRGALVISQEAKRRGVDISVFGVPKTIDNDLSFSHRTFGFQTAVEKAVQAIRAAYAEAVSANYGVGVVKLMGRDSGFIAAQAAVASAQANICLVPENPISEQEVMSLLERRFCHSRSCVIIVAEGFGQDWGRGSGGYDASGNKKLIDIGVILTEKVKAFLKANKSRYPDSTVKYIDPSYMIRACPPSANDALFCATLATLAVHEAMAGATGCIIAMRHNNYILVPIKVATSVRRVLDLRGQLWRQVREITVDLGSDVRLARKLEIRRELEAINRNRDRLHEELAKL
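Luminescent ADP detection (ADP-Glo, two-step: ATP depletion then ADP-to-ATP conversion for luciferase) reported PFK activity after 45 min room-temperature reaction of 1.25 nM enzyme with 0.5 mM F6P and 0.1 mM ATP at pH 8.0.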
p53 reactivator: qHTS assay for re-activators of p53 using a Luc reporter; H1299 p53-A138V BP100-luciferase reporter, luminescence, 24 h; Potency, µM (titrated, usually from 92.2 µM), for the others: at the highest dose activity change, positive = activation, most hits filed as activators; 0.063% of 320,000 active; AID 504706, 2011; also: potency is read from the fitted curve at half-maximal effect; % of control where 0% means no effect; nearly all actives have a fitted effect of over 45% in size
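H1299 (p53-null), stable ts p53-A138V + BP100-Luc; 1000 cells/well, Opti-MEM/10% FBS; cpd 4 pt, 1:5; 24 h, 37 deg C, 5% CO2; detection reagent 10 min RT; luminescence.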
RXFP1 antag: qHTS Assay for Antagonists of the Relaxin Receptor RXFP1; Relaxin receptor 1 (Homo sapiens), Q9HBX9; activity change, negative = inhibition, % at 57.5 µM; HEK293-RXFP1, relaxin-stimulated cAMP HTRF, 30 min; active compounds read low; 0.59% of 350,000 active;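 active = activity change of -60% or lower, but not beyond a set lower limit; inconclusive = change between -60% and -40%, or beyond the set limit; inactive = change above -40%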; also: % is scaled to controls: 0 for no effect and ±100 for the full control effect
gsp agonist: qHTS for Agonist of gsp, the Etiologic Mutation Responsible for Fibrous Dysplasia/McCune-Albright Syndrome: qHTS; gsp mutant cells, cAMP HTRF, 30 min; Potency, µM (doses to about 76.9 µM), inactives show top-dose activation (cAMP increase), usual class: activators; 0.13% of 340,000 active; AID 624287, 2012; active = well fitted activation curve with a large enough effect; inconclusive = small, poorly fitted or top-dose-only effect, or another doubt; inactive = no such curve, though single readings can be large or run the other way; cell line not stated here;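 also: phosphodiesterase inhibitor Ro 20-1724 added with compounds to block cAMP breakdown; potency is read from the fitted curve at half-maximal effect; nearly all actives have a fitted effect of over 60% in size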
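Cells stably selected in G418 were plated at 2000/well, grown 16-24 hr, then given compounds in DMSO with the PDE inhibitor […] (300 uM solution added) for 30 min at 37C; cAMP was read by HTRF.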
The depositor's hits bear a star; ? = inconclusive; · = no result shown; [ ] = dose if it differs, or a comment. Compounds with a hit are over-represented: about 1.1% of the library has one in this group of screens. Unless noted, calls follow the shape of the dose curve; as a rule, active = well fitted curve in the direction sought with a large enough effect; inconclusive = small, poorly fitted or top-dose-only effect, or another doubt; inactive = no such curve, though single readings can be large; an effect the other way counts as inactive or inconclusive.

SMILES	gsp antagonist	RXFP1 ag	Tb PFK block	p53 reactivator	RXFP1 antag	gsp agonist
CCOC(=O)C1CCCN(C(=O)c2cc3nc(-c4ccc5c(c4)OCO5)cc(C(F)(F)F)n3n2)C1 (stereo unspecified)	-23%	4%	3%	-2%	11	?
COc1cc(/C=N/NC(=O)Cn2cnc3c2c(=O)n(C)c(=O)n3C)ccc1O	7%	16µM*	-2%	-1%	41	22µM*
CCCOc1ccc(C(=O)Nc2ccc(C)cc2[N+](=O)[O-])cc1	6%	-1%	3%	7%	4	-6%
C=CCOc1cccc(C2/C(=C(/O)c3ccc(C)cc3)C(=O)C(=O)N2CCN2CCOCC2)c1 (stereo unspecified)	1%	3%	-4%	-1%	1	?
Cc1ccc(C)c(OCCC(=O)OCC(=O)NCCNC(=O)COC(=O)CCOc2cc(C)ccc2C)c1	-9%	2%	15%	-5%	-62*	-12%[15.4 µM]
Cc1ccc2[nH]c(C)cc(=S)c2c1	·	20µM*	1%	4%	16	26%[15.4 µM]
C=CCn1c(COc2ccc(CC)cc2)nnc1SCC(=O)NC1CCS(=O)(=O)C1 (stereo unspecified)	1%	-4%	-3%	2%	-5	-10%
COc1cc(N)c(Cl)cc1C(=O)N[C@@H]1CCN(CCCOc2ccc(F)cc2)C[C@@H]1OC	·	1%	3%	·	·	·
Brc1ccc(CSc2ncn[nH]2)cc1	32µM*	0%	-4%	19%	6	-2%
Nc1nn(-c2ccccc2)nc1C(=O)OCc1c(F)cccc1Cl	·	4%	·	·	·	·
Cc1ccc(NC2=NCC(=O)N2C2CCCC2)cc1C	3%	-2%	4%	-3%	-69*	-30%[15.4 µM]
CC1=NN(c2ccccc2)C(=O)/C1=C/C=C/c1ccc(N(C)C)cc1	35µM*	-19%	-5%	-4%	-21	5%
CC(C)CCN(C(=O)Nc1ccc(Cl)c(Cl)c1)C1CCN(C(C)C)CC1	·	2%	·	·	-4	·
N#C/C(=C\c1ccncc1)c1nc2ccccc2o1	-2%	4%	-1%	3%	12	16%[15.4 µM]
O=C1C(=O)N(CCCN2CCOCC2)C(c2ccc(Cl)cc2)/C1=C(\O)c1ccc2c(c1)OCCO2 (stereo unspecified)	28%	?	0%	12%	29	11µM*
CC(=O)O[C@]1(C(C)=O)CC[C@H]2[C@@H]3C=C(Cl)C4=CC(=O)CC[C@]4(C)[C@H]3CC[C@@]21C	-20%	0%	1%	-4%	-83*	·
Nc1cccnc1-n1nc(C(F)(F)F)cc1C(F)(F)F	4%	-1%	6%	1%	-14	1%[15.4 µM]
COc1ccc(NC(=O)CSc2ccc3nnc(-c4cccnc4)n3n2)cc1OC	4%	18µM*	2%	2%	10	?
COc1ccc(OC)c(NC(=O)CNC(=O)Cn2ccc3ccccc3c2=O)c1	-1%	2%	-4%	-2%	·	7%
CCOc1ccc(Oc2ccc(Cl)cc2NC(=O)C2=COCCO2)cc1	-7%	0%	1%	1%	-6	0%
CC(C)=C1C2CCC1C(C(=O)Nc1sc(C)c(-c3ccc(C(C)C)cc3)c1C(N)=O)C2C(=O)O (stereo unspecified)	32µM*	0%	-6%	7%	-3	0%
Cc1cc(C)c(S(=O)(=O)N2CCCOC2CNC(=O)C(=O)NCc2ccccn2)c(C)c1 (stereo unspecified)	11µM*	1%	0%	-4%	-11	24%[15.4 µM]
CC(C)N(Cc1ccccc1)C(=O)COC(=O)c1cc(S(=O)(=O)N(C)C)ccc1N1CCCC1	-15%	·	0%	-13%	-75*	6%
C=CCn1c(O)c(C2=c3ccccc3=NC2=O)c2ccccc21	11%	1%	-14%	·	-95*	-28%
COc1cc(O)c(C(=O)c2ccccc2)cc1S(=O)(=O)O	·	·	·	·	-9	·
SMILES	gsp antagonist	RXFP1 ag	Tb PFK block	p53 reactivator	RXFP1 antag	gsp agonist
CCc1ccc(NC(=O)C2CCN(S(=O)(=O)c3c(C)noc3/C=C/c3cccs3)CC2)cc1	·	2%	·	·	2	·
COc1ccc(NC(=O)COC(=O)Cc2c(F)cccc2Cl)cc1	45µM*	0%	1%	6%	-11	?
CS(=O)(=O)c1ccc(C(=O)NCCN2C(=O)S/C(=C\c3cccnc3)C2=O)cc1[N+](=O)[O-]	0%	14%	-1%	-13%	2	?
O=C(Nc1ccc(Cc2ccncc2)cc1)C1CCC(N2C(=O)C3C4C=CC(C5CC45)C3C2=O)CC1 (stereo unspecified)	7.9µM*	-2%	-6%	-4%	-16	?
O=C(O)CN1C(=O)/C(=C2\C(=O)N(Cc3ccccc3Cl)c3ccccc32)SC1=S	9%	3%	1%	2%	30	-1%[15.4 µM]
COc1ccc(-c2nc3cccc(C)n3c2NCC2CCCO2)cc1O (stereo unspecified)	-11%	22%	1%	6%	31	18%[15.4 µM]
CCc1[nH]c(=O)c(C#N)c2c1CCCC2	13%	0%	0%	3%	8	-22%
CNC(=S)N(Cc1ccco1)Cc1cc2cc(OC)c(OC)cc2[nH]c1=O	6.3µM*	0%	-16%	-1%	-2	-3%[15.4 µM]
O=C(c1cccs1)N(Cc1cccnc1)c1nc2c(F)cc(F)cc2s1	·	8%	·	·	-11	·
COc1ccc(S(=O)(=O)N2CCOCC2)cc1NC(=O)COC(=O)CC1CC2CCC1C2 (stereo unspecified)	-5%	·	4%	-10%	-7	?
CCc1ccccc1N(C(=O)c1snc(C(N)=O)c1N)C(C(=O)NCC1CCCO1)c1ccc(C)o1 (stereo unspecified)	-6%	1%	7%	-5%	-119*	-1%[15.4 µM]
Clc1ccc(C2=NNC(=NCc3ccccc3)SC2)cc1	7.1µM*	-1%	-10%	6%	-16	12%[15.4 µM]
Cc1ccccc1CS(=O)(=O)c1nnc([C@H](Cc2ccccc2)NC(=O)OC(C)(C)C)o1	22%	0%	-5%	-20%	-67*	-59%
CCCC(=O)c1ccc(N2CCCCCC2)c(F)c1	-3%	1%	-1%	40µM*	-15	21%
CCOC(=O)Cc1nnc2c(Nc3ccc(Cl)cc3)nc3nonc3n12	35µM*	1%	21%	-3%	-14	6%
COc1ccc(/C=N/Nc2cc(C)nc3c(C)cccc23)cc1	9%	2%	3%	·	-28	-20%
